# Values without a mark were called inactive. The rule behind the calls is not given here.
# Target: Pantothenate synthetase (Mycobacterium tuberculosis (strain ATCC 25618 / H37Rv)) (UniProt P9WIL5)
# Experiment: Coupled enzyme confirmation of inhibitors against recombinant Mtb PanC (AID 375);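 note: 0% = full reaction with vehicle and 100% = no enzyme background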
# Conditions: coupled enzyme assay; at 10 µM, hits give high values
# Chain of Pantothenate synthetase (Mycobacterium tuberculosis (strain ATCC 25618 / H37Rv)) (P9WIL5 whole entry, looked up): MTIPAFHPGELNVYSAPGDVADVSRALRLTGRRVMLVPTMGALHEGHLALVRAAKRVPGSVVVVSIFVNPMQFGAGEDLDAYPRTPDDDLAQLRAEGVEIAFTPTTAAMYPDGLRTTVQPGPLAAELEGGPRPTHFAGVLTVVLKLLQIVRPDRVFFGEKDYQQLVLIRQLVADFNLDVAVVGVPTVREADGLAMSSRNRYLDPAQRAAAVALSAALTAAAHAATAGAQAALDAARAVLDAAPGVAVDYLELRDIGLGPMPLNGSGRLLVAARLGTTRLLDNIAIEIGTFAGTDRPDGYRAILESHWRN
row,Compound,inhibition
1,O=C(Nc1ccc2c(c1)OCO2)c1ccc(CN2CCOCC2)cc1,1%
2,COc1ccc2c(c1)cc(C(=O)O)n2C,6%
3,CCOC(=O)c1c(C)oc2ccc(OCC(N)=O)cc12,0%
4,O=C(OCCN(CCOC(=O)c1ccncc1)S(=O)(=O)c1cccs1)c1ccncc1,0%
5,Cc1ccc(C2CC(c3ccc(C)cc3)n3nc(N)nc3N2)cc1 (stereo unspecified),5%
6,Cc1ccc(CN2C(=O)CCC2C(=O)NCC2CCCO2)cc1 (stereo unspecified),3%
7,Cc1cc(C)c(Cn2c(=O)n(CCCC(=O)NCc3ccco3)c(=O)c3ccccc32)c(C)c1,7%
8,Cc1nnc2sc(-c3cccc(NC(=O)c4cccnc4)c3)nn12,0%
9,CS(=O)(=O)c1ccc2nc(NC(=O)c3cccs3)sc2c1,0%
10,O=C(NCCCCNC(=O)c1c(F)c(F)c(F)c(F)c1F)c1c(F)c(F)c(F)c(F)c1F,0%
11,COc1ccc(-c2cc(C(F)(F)F)n3nc(C(=O)N4CCOCC4)nc3n2)cc1,8%
12,CCOC(=O)CSc1nc2cc(C(=O)NCc3ccco3)ccc2c(=O)n1-c1ccc(F)cc1,3%
13,O=C(CN(Cc1ccc(F)cc1)C(=O)Cn1nnc2ccccc21)NCC1CCCO1 (stereo unspecified),0%
14,CC1=CC2=C(OC1N(C)C)c1cccc3cccc(c13)C2=O (stereo unspecified),5%
15,CC1(C)CC(=O)c2cnc(NC(=O)CSc3nc4ccccc4o3)nc2C1,0%
16,O=C(CCSc1nc(-c2ccco2)cc(C(F)(F)F)n1)NCCc1ccccc1,1%

# — PubChem BioAssay
